PubChem BioAssay (NCATS)
Records with an inconclusive call do not appear. A number with no mark means an inactive call. Calls of active or inactive are those of the source. Calls follow the shape of the dose curve; as a rule, active = well fitted inhibition curve with a large enough effect; inconclusive = small, poorly fitted or top-dose-only effect; inactive = no such curve, though single readings can be large or run the other way.

Each molecule was assayed against Cytochrome P450 2C9 (Homo sapiens) (UniProt P11712) (assay: qHTS for inhibitors of CYP2C9 against the NCATS DSHEA and TCM libraries (AID 1919973;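 as to activity change, negative = inhibition: luminogenic pro-luciferin CYP2C9 substrate turned into luciferin with NADPH regeneration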)). Conditions: recombinant CYP2C9 enzyme activity, luminescence; series mostly up to 34.1 µM; activity change, negative = inhibition: at the top concentration.
Cytochrome P450 2C9 (Homo sapiens), sequence (P11712 whole entry, looked up): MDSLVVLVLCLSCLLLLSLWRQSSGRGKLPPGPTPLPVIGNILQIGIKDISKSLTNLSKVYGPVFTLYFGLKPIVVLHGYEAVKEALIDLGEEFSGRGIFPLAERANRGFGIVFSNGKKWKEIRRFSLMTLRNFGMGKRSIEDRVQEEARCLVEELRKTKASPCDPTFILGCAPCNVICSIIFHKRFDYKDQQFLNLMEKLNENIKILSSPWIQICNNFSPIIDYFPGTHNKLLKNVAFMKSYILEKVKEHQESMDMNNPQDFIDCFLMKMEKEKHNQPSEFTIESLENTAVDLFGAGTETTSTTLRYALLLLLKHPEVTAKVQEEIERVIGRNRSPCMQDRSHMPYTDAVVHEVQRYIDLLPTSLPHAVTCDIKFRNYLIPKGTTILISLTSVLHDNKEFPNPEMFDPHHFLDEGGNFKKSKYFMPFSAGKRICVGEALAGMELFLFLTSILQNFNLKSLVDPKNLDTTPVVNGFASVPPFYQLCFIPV
Description: Assay Development and Screening Technology Laboratory (ADST)
National Center for Advancing Translational Sciences (NCATS), Rockville, MD
National Institute of Health (NIH), Bethesda, Maryland
Dietary Supplements and Natural Products have minor oversight of their safety and efficacy. We assembled a collection of Dietary Supplements and Natural Products (DSNP) as well as Traditional Chinese Medicinal (TCM) Plant extracts, which were screened against an in vitro panel of assays, including a liver cytochrome p450 enzyme panel, CAR/PXR signaling pathways, and P-gp transporter assays, to assess their activity. This pipeline facilitated the interrogation of Natural Product-Drug Interaction (NaPDI) through prominent metabolizing pathways. In addition, we compared the activity profiles of the DSNP/TCM substances with those of an approved drug collection. Many of the approved drugs have well-annotated mechanisms of action (MOA) while the MOAs for most of the DSNP and TCM samples remain unknown. Based on the premise that compounds with similar activity profiles tend to share similar targets or MOA, we clustered the library activity profiles to identify overlap with the NCATS Pharmaceutical Collection to predict the MOAs of the DSNP/TCM substances. Overall, we highlight four significant bioactivity profiles (measured by p-values) as examples of this prediction. To assess broad cytotoxicity, we employed screening against a HepG2 cell line. In addition, transporter-mediated drug interactions are utilized in the characterization of DDIs using a P-glycoprotein (P-gp) assays. To profile potential P-gp activity, a differential cell viability was measured against two cell lines: a parental KB-3-1 human cervical adenocarcinoma cell line and the drug-resistant subline KB-8-5-11 that overexpresses P-gp.
To this end, we profiled both collections for potential CAR and/or PXR activity, employing a previously published 1536-well qHTS assay.
[1] Lee TD, et al. A High-Throughput Screen of a Library of Therapeutics Identifies Cytotoxic Substrates of P-glycoprotein. Mol Pharmacol. Nov 2019;96(5):629-640. doi:10.1124/mol.119.115964
PROTOCOL TABLE (as described by Inglese J, Shamu CE and Guy RK. 2007)
SEQUENCE No. (e.g., 1, 2, 3, etc.); […] (e.g., Cells, Incubation, Reagent, etc.); VALUE; DESCRIPTION.
1; Reagent; 2 uL; cytochrome P450 enzyme and luciferin substrate or buffer only, white solid-bottom Greiner plate.
2; Compounds and control; 16 nL; Kalypsis pintool (Wako USA) equipped with a 1536-well pin head to transfer to the assay plates.
3; Incubation; 15 min; room temperature.
4; Reagent; 2 uL; nicotinamide adenine dinucleotide phosphate (NADPH).
5; Incubation; 30 - 45 min; room temperature in the dark.
6; Reagent; 4 uL; P450-Glo assay detection reagent.
7; Centrifuge; 1000 RPM; 15 seconds.
8; Incubation; 30 min; room temperature.
9; Read; Luminescence; ViewLux plate reader.
NOTES (numbers refer to Sequence numbers above)
1. A 2 uL mixture of corresponding enzymes and luciferin substrate (final concentrations CYP enzyme-specific and pro-luciferin substrate-specific) or minus-enzyme (assay buffer conditions supplied by the manufacturer for respective enzyme isoform; typically, 100 mM KPO4) and luciferin substrate were dispensed using a BioRAPTR FRD (Beckman Coulter, Brea, CA) into columns of a 1536-well white solid-bottom medium binding plate (Greiner Bio-One, Monroe, NC). Five isoforms of cytochrome P450 were used (CYP1A2, CYP2C9, CYP2C19, CYP2D6, and CYP3A4).
2. Substances (final concentrations of most substances ranged from 19.5 nM to 39.8 uM) and controls (CYP-specific) were transferred (16 nL) via pintool (Wako Automation, Richmond, VA). Intraplate controls furafylline (CYP1A2), sulfaphenazole (CYP2C9), ketoconazole (CYP2C19), quinidine (CYP2D6), and ketoconazole (CYP3A4) were used correspondingly.
3. Assay plates were incubated at room temperature for 15 min.
4-5. […]
% is scaled to controls: 0 for no effect and ±100 for the full control effect; potency is read from the fitted curve at half-maximal effect.

How did the “activity change, negative = inhibition” value turn out when `C=C1C[C@@]23CC[C@H]4[C@@](C)(CCC[C@@]4(C)C(=O)O[C@@H]4O[C@H](CO)[C@@H](O)[C@H](O)[C@H]4O)[C@@H]2CC[C@]1(O[C@@H]1O[C@H](CO)[C@@H](O)[C@H](O[C@@H]2O[C@H](CO)[C@@H](O)[C@H](O)[C@H]2O)[C@H]1O[C@@H]1O[C@@H](C)[C@H](O)[C@@H](O)[C@H]1O)C3` was run?
Its value is 13.9%.

With `CC(C)=CCC[C@](C)(OC1OC(COC2OCC(O)C(O)C2O)C(O)C(O)C1O)[C@H]1CC[C@]2(C)[C@@H]1[C@H](O)C[C@@H]1[C@@]3(C)CC[C@H](OC4OC(CO)C(O)C(O)C4OC4OC(CO)C(O)C(O)C4O)C(C)(C)[C@@H]3CC[C@]12C` (stereo not given in full) as the molecule, how does the “activity change, negative = inhibition” value read?
The value was 7.19%.

With `O=C(O)CC(O)(C(=O)O)C(O)C(=O)O` (stereo not given) as the molecule, how does the “activity change, negative = inhibition” value read?
Its value is 5.91%.

How did the “activity change, negative = inhibition” value turn out when `CC(C)=CCCC(C)(OC1OC(COC2OC(CO)C(O)C2O)C(O)C(O)C1O)C1CCC2(C)C1C(O)CC1C3(C)CCC(OC4OC(CO)C(O)C(O)C4OC4OC(CO)C(O)C(O)C4O)C(C)(C)C3CCC12C` (stereo not given) was run?
The value was 6.13%.

With `CCCCCCCCC/C=C/C(=O)CCc1ccc(O)c(OC)c1` as the molecule, how does the Potency read?
The Potency was 11.2 µM (active).

`OCC1=C[C@@H](O)[C@@H]2C=CO[C@@H](OC3O[C@H](CO)[C@@H](O)[C@H](O)[C@H]3O)[C@H]12` (stereo not given in full) was tested. Which “activity change, negative = inhibition” value did it give?
Its value is 3.89%.

Which “activity change, negative = inhibition” value does the source give for `C=C(C)C1CC=C(C)C(O)C1` (stereo not given) here?
The value was -5.09%.

Which “activity change, negative = inhibition” value does the source give for `O=Cc1ccccc1O` here?
Its value is 10.5% [at 58.3 µM].

For `CC1(C)C2CCC1(C)C(O)C2` (stereo not given), which “activity change, negative = inhibition” value is on record?
The value was 7.92%.

`COc1cc(/C=C/c2ccccc2)oc(=O)c1` was tested. Which “activity change, negative = inhibition” value did it give?
The value was 5.05%.

For `COc1ccc(/C=C/c2cc(OC)cc(=O)o2)cc1`, which “activity change, negative = inhibition” value is on record?
The value was 78.8%.

With `CCCCC/C=C/C(=O)CCc1ccc(O)c(OC)c1` as the molecule, how does the “activity change, negative = inhibition” value read?
Its value is 1.41%.

`C=C1C[C@@]23CC[C@H]4[C@](C)(CCC[C@]4(C)C(=O)O[C@@H]4O[C@H](CO)[C@@H](O)[C@H](O)[C@H]4O)[C@@H]2CC[C@]1(O[C@H]1O[C@@H](CO)[C@H](O)[C@@H](O)[C@@H]1O)C3` was tested. Which “activity change, negative = inhibition” value did it give?
Its value is -11.2%.

`Cc1ccc(O)c(O)c1` was tested. Which “activity change, negative = inhibition” value did it give?
Its value is 3.08% [at 58.3 µM].

For `C=CCc1ccc(OC)c(OC)c1`, which “activity change, negative = inhibition” value is on record?
The value was -3.81%.

For `CC(C)=CCCC(C)=CCCC(C)=CCCC=C(C)CCC=C(C)CCC=C(C)C`, which “activity change, negative = inhibition” value is on record?
Its value is 2.73%.

With `CCCCCCCCCC=O` as the molecule, how does the “activity change, negative = inhibition” value read?
The value was -24.1% [at 58.3 µM].

How did the “activity change, negative = inhibition” value turn out when `C=C1C[C@]23CC[C@H]4[C@@](C)(CCC[C@@]4(C)C(=O)O)[C@@H]2CC[C@@]1(O[C@@H]1O[C@H](CO)[C@@H](O)[C@H](O)[C@H]1O[C@@H]1O[C@H](CO)[C@@H](O)[C@H](O)[C@H]1O)C3` was run?
The value was 9.85%.

`COc1cc(-c2oc3cc(O)cc(O)c3c(=O)c2O)ccc1O` was tested. Which Potency did it give?
The Potency was 4.47 µM (active).

With `COc1ccc(C(=O)O)cc1` as the molecule, how does the “activity change, negative = inhibition” value read?
The value was 7.34% [at 58.3 µM].

How did the “activity change, negative = inhibition” value turn out when `CC(=O)OC/C=C/c1ccccc1` was run?
The value was -3% [at 58.3 µM].

For `O=C(O)c1ccccc1`, which “activity change, negative = inhibition” value is on record?
The value was 11.8%.

`OCCc1ccc(O)cc1` was tested. Which “activity change, negative = inhibition” value did it give?
The value was 4.92% [at 58.3 µM].

With `CC(=O)O[C@H]1[C@H](O[C@H]2CC[C@]34C[C@]35CC[C@]3(C)[C@@H]([C@@]6(C)CC[C@@H](C(C)(C)O)O6)[C@@H](O)C[C@@]3(C)[C@@H]5C[C@H](O[C@@H]3O[C@H](CO)[C@@H](O)[C@H](O)[C@H]3O)[C@H]4C2(C)C)OC[C@@H](O)[C@@H]1O` as the molecule, how does the “activity change, negative = inhibition” value read?
The value was -8.27%.

Which Potency does the source give for `O=C(/C=C/c1ccc(O)c(O)c1)O[C@H]1[C@H](O)C[C@](O)(C(=O)O)C[C@H]1OC(=O)/C=C/c1ccc(O)c(O)c1` here?
The Potency was 15.8 µM (active).

For `C=C(C)C(CC=C(C)C)CC12CC(CC=C(C)C)C(C)(C)C(CC=C(C)C)(C(=O)/C(=C(\O)c3ccc(O)c(O)c3)C1=O)C2=O` (stereo not given), which Potency is on record?
Its Potency is 15.8 µM (active).

Which “activity change, negative = inhibition” value does the source give for `CC1(C)CC[C@]2(C(=O)O)CC[C@]3(C)C(=CCC4[C@@]5(C)CC[C@@H](O)C(C)(C)C5CC[C@]43C)C2C1` (stereo not given in full) here?
Its value is 5.84%.

With `CCCCCC(=O)O` as the molecule, how does the “activity change, negative = inhibition” value read?
The value was 29.7% [at 58.3 µM].

`O=C(/C=C/c1ccc(O)c(O)c1)O[C@@H]1C[C@](O)(C(=O)O)C[C@@H](O)[C@H]1O` was tested. Which “activity change, negative = inhibition” value did it give?
Its value is 2.78%.

`C[C@@H]1O[C@@H](OC[C@H]2OC(Oc3c(-c4ccc(O)c(O)c4)oc4cc(O)cc(O)c4c3=O)[C@H](O)[C@@H](O)[C@@H]2O)[C@H](O)[C@H](O)[C@H]1O` (stereo not given in full) was tested. Which “activity change, negative = inhibition” value did it give?
The value was 0.795%.

Which “activity change, negative = inhibition” value does the source give for `C[C@@H]1OC(O[C@H]2[C@H](O)[C@@H](O)[C@H](OC[C@H]3O[C@@H](OC(=O)[C@]45CCC(C)(C)C[C@@H]4C4=CCC6[C@@]7(C)CC[C@H](OC8OC[C@H](O)[C@H](O)[C@H]8OC8O[C@@H](C)[C@H](O)[C@@H](O)[C@H]8O)[C@@](C)(CO)C7CC[C@@]6(C)[C@]4(C)CC5)[C@H](O)[C@@H](O)[C@@H]3O)O[C@@H]2CO)[C@H](O)[C@H](O)[C@H]1O` (stereo not given in full) here?
The value was 1.27%.

`CC(C)(O)[C@@H]1CC[C@](C)([C@H]2[C@@H](O)C[C@@]3(C)[C@@H]4C[C@H](O)[C@H]5C(C)(C)[C@@H](O[C@@H]6OC[C@@H](O)[C@H](O)[C@H]6O[C@@H]6O[C@H](CO)[C@@H](O)[C@H](O)[C@H]6O)CC[C@@]56C[C@@]46CC[C@]23C)O1` was tested. Which “activity change, negative = inhibition” value did it give?
The value was -9.56%.

`CC[C@H](CC[C@@H](C)[C@H]1CCC2C3CCC4C[C@@H](O)CC[C@]4(C)C3CC[C@@]21C)C(C)C` (stereo not given in full) was tested. Which “activity change, negative = inhibition” value did it give?
Its value is 14.5%.

For `COc1ccc(-c2coc3cc(O[C@@H]4O[C@H](CO)[C@@H](O)[C@H](O)[C@H]4O)ccc3c2=O)cc1`, which “activity change, negative = inhibition” value is on record?
Its value is -16.6%.

Which Potency does the source give for `O=c1cc(-c2ccc(O)cc2)oc2cc(O[C@@H]3O[C@H](CO)[C@@H](O)[C@H](O)[C@H]3O[C@@H]3OC[C@](O)(CO)[C@H]3O)cc(O)c12` here?
The Potency was 8.91 µM (active).

`Cc1ccc(C(C)C)cc1` was tested. Which “activity change, negative = inhibition” value did it give?
Its value is 18.7% [at 58.3 µM].

With `CCCCCC(=O)CC` as the molecule, how does the “activity change, negative = inhibition” value read?
The value was 22.8% [at 104 µM].

How did the Potency turn out when `CCCCC/C=C/C/C=C/CCCCCCCC(=O)O` was run?
The Potency was 12.6 µM (active).

How did the Potency turn out when `C=C1CC[C@H](O)C/C1=C\C=C1/CCC[C@]2(C)[C@@H]([C@H](C)CC[C@H](C)C(C)C)CC[C@@H]12` was run?
The Potency was 10 µM (active).

With `O=c1c(O[C@@H]2O[C@H](CO)[C@H](O)[C@H](O)[C@H]2O)c(-c2ccc(O)c(O)c2)oc2cc(O)cc(O)c12` as the molecule, how does the Potency read?
The Potency was 7.94 µM (active).
